High-throughput results deposited in PubChem BioAssay by several laboratories.
Mtb hypoxia rep: inhibitors of hypoxia-regulated fluorescent reporter in Mycobacterium tuberculosis | M. tuberculosis hypoxia-regulated fluorescent reporter, fluorescence | fluorescence inhibition, % (concentration not given with the values) | hit rate 0.1% among 300,000; in the data active = fluorescence inhibition mostly above about 23%, no sharp cut-off; inactive = mostly below about 17%
GDH-TPI counter-1: GDH-TPI coupled enzyme inhibition counter-screen | GDH-TPI coupled enzyme counterscreen, NADH absorbance | inhibition, % at 4.8 µM | hit rate 1.2% among 360,000; in the data active = inhibition above about 30%;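 note: 0% = DMSO wells and 100% = wells lacking the enzyme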
FBA Mtb inh: Mtb fructose-bisphosphate aldolase inhibition; P9WQA3; purified M. tuberculosis FBA, fluorescence read-out; inhibition, % at 1 µM; hit rate 2.3% among 360,000;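 note: 0% = vehicle and 100% = reference inhibitor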
Target sequence (P9WQA3 whole entry, looked up): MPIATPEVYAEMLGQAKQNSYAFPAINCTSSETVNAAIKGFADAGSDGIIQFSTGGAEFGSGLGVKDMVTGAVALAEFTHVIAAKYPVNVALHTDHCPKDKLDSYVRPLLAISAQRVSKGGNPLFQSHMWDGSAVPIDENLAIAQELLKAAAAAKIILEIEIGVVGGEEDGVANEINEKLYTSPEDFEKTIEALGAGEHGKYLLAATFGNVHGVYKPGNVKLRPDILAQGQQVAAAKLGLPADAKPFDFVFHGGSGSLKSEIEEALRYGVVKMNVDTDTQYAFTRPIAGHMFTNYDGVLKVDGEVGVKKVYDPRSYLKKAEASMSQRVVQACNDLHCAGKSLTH
Mtb betalactam: beta-lactam sensitization of Mtb H37Rv. M. tuberculosis H37Rv growth with meropenem, percent inhibition. inhibition, % at 25 µM. hit rate 0.27% among 330,000; call rule not given here;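 note: growth measured after seven days incubation then overnight dye step; 0% = bacteria only wells and 100% = bacteria with antibiotic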
VHR inh abs: inhibitors of human VHR1 phosphatase (DUSP3) | P51452 | recombinant VHR phosphatase, pNPP absorbance | inhibition, % at 13.3 µM | hit rate 0.52% among 290,000 | AID 1654; in the data active = inhibition above about 50%
Target sequence (P51452 whole entry, looked up): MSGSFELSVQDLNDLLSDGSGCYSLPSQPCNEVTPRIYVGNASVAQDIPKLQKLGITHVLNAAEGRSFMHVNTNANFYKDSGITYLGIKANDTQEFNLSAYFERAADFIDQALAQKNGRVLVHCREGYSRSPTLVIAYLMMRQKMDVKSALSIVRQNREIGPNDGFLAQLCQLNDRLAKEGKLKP
Mtb FBA confirm: Mtb FBA inhibition, confirmed; shares compounds with FBA Mtb inh; inhibition, % at 1 µM; hit rate 78% among 5,600; purified M. tuberculosis FBA, fluorescence read-out;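 note: 0% = vehicle wells and 100% = reference inhibitor wells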
GDH-TPI counter-2: inhibits GDH-TPI coupling enzymes, flagging Mtb FBA hits; hit rate 81% among 5,600; GDH-TPI coupled enzyme counterscreen, fluorescence; shares compounds with FBA Mtb inh; inhibition, % at 1 µM; in the data active = inhibition above about 10%
An asterisk follows results filed as active; ? = inconclusive; nt = no result given; + = active, no number. A selection: hits, their analogues and other compounds. The true share with any hit is near 3.6%. Cut-off read from the data, not from the text of the source, unless noted: active = inhibition above about 27%; inactive = the rest.

SMILES	Mtb hypoxia rep	GDH-TPI counter-1	FBA Mtb inh	Mtb betalactam	VHR inh abs	Mtb FBA confirm	GDH-TPI counter-2
Cc1c(C)c2ccc(O[C@@H]3O[C@H](CO)[C@H](O)[C@H](O)[C@H]3O)cc2oc1=O	2	10	38*	3	-11	53*	42*
CCCCNC(=O)c1cc2c(=O)n3cccc(C)c3nc2s1	3	24	74*	6	13	+	+
Cc1ccc(C(=O)N2N=C(c3ccc(NS(C)(=O)=O)cc3)CC2c2cccs2)cc1 (stereo not given)	-24	26	1	98	27	nt	nt
CCn1c2ccccc2c2cc(/C=N/n3cnnc3)ccc21	nt	46*	32*	11	7	59*	48*
O=C(Cc1cccs1)N1CCN(c2ccccn2)CC1	0	-2	29*	-12	12	54*	43*
CCOc1ccccc1Oc1c(C)oc2c(CN3CCN(CCO)CC3)c(O)ccc2c1=O	11	15	80*	-3	11	-11	-8
C=CCNc1nc(NCC)nc(N2CCOCC2)n1	nt	-2	-2	-15	21	nt	nt
CC(=NNc1nc(N)cc(Cl)n1)c1cccc(N)c1	-3	nt	nt	nt	nt	nt	nt
Cc1cccn2c(=O)c3cc(C#N)c(=O)n(-c4c(C)n(C)n(-c5ccccc5)c4=O)c3nc12	1	7	1	-4	21	nt	nt
COc1ccc(C=NNC(=O)OC(C)(C)C)cc1OC	2	nt	nt	nt	nt	nt	nt
Cc1ccc(-n2nc(C)c3c(C)c(CCC(=O)O)c(C)nc32)cc1	15	2	68*	3	7	184*	117*
Cc1ccc2[nH]c(=O)c3cc(C(=O)NCCN4CCN(C)CC4)sc3c2c1	nt	22	49*	?	12	196*	159*
Cc1cccn2c(=O)c3cc(C(=O)NC4CCCCC4)c(=N)n(CCN4CCOCC4)c3nc12	-10	1	67*	-8	13	43*	41*
CC(=O)NCCNC(=O)C1Cc2c(-c3ccccc3)ccnc2O1 (stereo not given)	nt	2	-1	nt	nt	nt	nt
O=C(OCc1cc(=O)oc2cc(O)ccc12)c1cc(S(=O)(=O)N2CCOCC2)ccc1F	1	20	41*	4	nt	-1	-5
COc1ccc(/C=C/C(=O)Nc2ccncc2)cc1OC	-6	15	22	-7	26	nt	nt
Cc1c(C(=O)NN=Cc2cccnc2)sc(=S)n1C	5	nt	nt	nt	nt	nt	nt
CCC1=C(OC(=O)N(CC)CC)N2C(=O)OC(=NCc3ccccc3)[C@]2(C)C2C1=CCC1C(=O)NC(=O)C12 (stereo not given in full)	14	nt	nt	nt	nt	nt	nt
CC(C)N(C(=O)[C@H]1C[C@H](CC(=O)NCCc2ccccn2)C(=O)N2CCc3c([nH]c4cc(-c5ccco5)ccc34)[C@]12C)C(C)C	0	3	22	nt	nt	nt	nt
CCOc1ccc(NC(=O)CN2C(=O)SC(=Cc3cccn3C)C2=O)cc1	-1	nt	nt	nt	nt	nt	nt
COC(=O)C(C)Oc1cc(C)cc2oc(=O)c3c(c12)CCCC3 (stereo not given)	nt	-4	57*	-6	-7	59*	51*
Nc1c(C(=O)Nc2nccs2)sc2nc(-c3cccs3)cc(C(F)(F)F)c12	4	10	42*	-5	19	39*	28*
NC1=NN=C(N2N=C(c3ccc(Br)cc3)CC2(O)C(F)(F)F)n2ncnc2C1 (stereo not given)	6	5	56*	6	29	-1	-2
COc1cc(NS(=O)(=O)c2ccc(NC(=O)c3cccs3)cc2)nc(OC)n1	-10	1	75*	6	7	-1	-8
CCOC(=O)C1C2COc3cc(OC)ccc3C2N2C(=O)c3cc(F)c(F)cc3NC(=O)[C@@]12C (stereo not given in full)	17	nt	nt	nt	nt	nt	nt
SMILES	Mtb hypoxia rep	GDH-TPI counter-1	FBA Mtb inh	Mtb betalactam	VHR inh abs	Mtb FBA confirm	GDH-TPI counter-2
Cc1ccccc1S(=O)(=O)Nc1nc2ccccc2nc1N1CCc2ccccc2C1	7	10	11	-3	-12	nt	nt
CCC(=O)N1CC2(CC(c3cccc(NC(=O)COc4ccc(Cl)cc4)c3)=NO2)CC1C(N)=O (stereo not given)	3	nt	nt	nt	nt	nt	nt
CCOC(=O)c1ccc(N2C=C(C(=O)OC)C(c3cccc(O)c3)C(C(=O)OC)=C2)cc1	3	7	111*	-6	nt	97*	81*
COc1ccc(-c2ccc(C(=O)NCC3CC3)c3occc23)c(C)c1	nt	-1	57*	nt	nt	46*	33*
O=S1(=O)CCOCC(c2ccccc2)N1Cc1ccccc1 (stereo not given)	8	nt	nt	nt	nt	nt	nt
Cc1cc(C)cc(N2CC(O)=C(c3nc4ccccc4c(=O)[nH]3)C2=N)c1	-2	6	34*	-5	62	3	0
COCCNC(=O)CCc1c(C)nc2c(c(C)nn2-c2ccc(C)c(C)c2)c1C	12	-1	43*	-3	nt	74*	56*
Cc1ccc(SCc2cn3cccnc3n2)cc1	nt	10	0	2	10	nt	nt
Cc1ccc(-c2nnc(NC(=O)c3ccco3)s2)cc1	1	23	1	-4	2	nt	nt
O=C(NC1CC1)C1=CC(c2ccc(C(F)(F)F)cc2)CC(OCc2ccc(CO)cc2)O1 (stereo not given)	3	nt	nt	nt	nt	nt	nt
O=C(NN=Cc1cc(Br)c(O)c(Br)c1)c1ccccc1NS(=O)(=O)c1cccs1	8	48*	79*	7	nt	165*	135*
CN(C)/C=N/c1nc2nccc(-c3ccccc3)n2n1	nt	11	52*	-2	9	132*	106*
COc1ccc(C(=O)N=c2c(C#N)cc3c(=O)n4cccc(C)c4nc3n2Cc2ccco2)cc1	5	nt	nt	nt	-4	nt	nt
Cc1nn(-c2ccccn2)c2c1-c1nc(N)ncc1CC2	nt	4	30*	2	-8	9	-1
Cc1c(C)c2ccc(OC(C)C(=O)NC3CCN(Cc4ccccc4)CC3)cc2oc1=O (stereo not given)	6	-7	84*	5	34	8	-3
CCOC(=O)c1sc2nc(C)nc(NCc3cccnc3)c2c1C	-2	0	44*	-1	33	108*	88*
O=C1Nc2ccc(S(=O)(=O)NCC3CCCO3)c3cccc1c23 (stereo not given)	8	3	50*	-6	-8	47*	31*
Cc1ccsc1CNS(=O)(=O)c1ccc(F)cc1	5	-8	2	-3	-4	nt	nt
CCC(=O)Nc1cccc(C2=NN(c3ccccc3)C(c3ccc(OC)cc3)C2)c1 (stereo not given)	-7	14	77*	4	-15	104*	69*
CC(=NNC(=O)CNC(=O)C(c1ccccc1)c1ccccc1)c1ccc(C(C)(C)C)cc1	-3	nt	nt	nt	nt	nt	nt
N=c1c(C(=O)NCc2ccco2)cc2c(=O)n3ccccc3nc2n1Cc1ccc(Cl)cc1	11	13	44*	18	-8	113*	87*
CC(C)C(NC(=O)OCc1ccccc1)C(=O)NC(C=O)Cc1ccccc1 (stereo not given)	0	nt	nt	nt	nt	nt	nt
